Data published in PubChem BioAssay (NCI).
This is part of a sample that, as a whole, favours compounds with a hit. Of some 79,000 tested, about 15% had one in any assay. Calls of active or inactive are those of the source. No stated cut-off is given here; in the data, active means growth inhibition above about 70%; inactive means the rest.

Key:
[1] = NCI Yeast Anticancer Drug Screen. Data for the rad52 strain (AID 147);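 further: 0% = growth of vehicle-treated control cultures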; conditions: S. cerevisiae rad52 mutant growth inhibition, stronger effect = higher value
Procedure, shortened: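 Inhibition of yeast growth, referenced to vehicle controls, was the measured output for a strain with defective DNA damage repair.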

[2] = NCI Yeast Anticancer Drug Screen. Data for the wt1 strain (AID 149);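 further: 0% = growth of vehicle-treated wt1 cultures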; conditions: S. cerevisiae wt1 strain (SPY 50644) growth inhibition, stronger effect = higher value
Procedure, shortened: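 Growth inhibition read against vehicle controls after compound exposure of the wt1 yeast strain.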

[3] = NCI Yeast Anticancer Drug Screen. Data for the rad50EPP+ strain (AID 151);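 further: 0% = growth of vehicle-treated control cultures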; conditions: S. cerevisiae rad50 mutant strain, stronger effect = higher value
Procedure, shortened: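 Genetically defined yeast (rad50EPP+, DNA damage repair alteration) is grown with compound, and inhibition of growth is expressed relative to vehicle-treated controls.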

[4] = NCI Yeast Anticancer Drug Screen. Data for the mgt1 strain (AID 153); conditions: S. cerevisiae mgt1 mutant growth inhibition, stronger effect = higher value
Procedure, shortened: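 In the mgt1 strain, test compounds were added and growth inhibition was determined relative to vehicle-treated controls.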

[5] = NCI Yeast Anticancer Drug Screen. Data for the rad50 strain (AID 155);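 further: 0% = growth of vehicle-only cultures of the same strain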; conditions: S. cerevisiae rad50 strain growth inhibition, stronger effect = higher value
Procedure, shortened: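 Readout: growth inhibition relative to vehicle-treated cultures. Compound exposure was carried out in a genetically defined yeast strain deficient in DNA damage repair.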

[6] = NCI Yeast Anticancer Drug Screen. Data for the mec2-1 strain (AID 157); conditions: S. cerevisiae mec2-1 strain, stronger effect = higher value
Procedure, shortened: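 Each compound was tested on mec2-1 yeast, a strain altered in DNA damage repair or cell cycle control. Growth inhibition is reported relative to vehicle.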

[7] = NCI Yeast Anticancer Drug Screen. Data for the rad14 strain (AID 159);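 further: 0% = growth of vehicle-treated control cultures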; conditions: S. cerevisiae rad14 strain growth inhibition, stronger effect = higher value
Procedure, shortened: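 Growth inhibition vs vehicle controls; genetically altered yeast strain (DNA damage repair defect) treated with test compounds.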

[8] = NCI Yeast Anticancer Drug Screen. Data for the sgs1 mgt1 strain (AID 161);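 further: 0% = growth of cultures given vehicle only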; conditions: S. cerevisiae sgs1 mgt1 strain, stronger effect = higher value
Procedure, shortened: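 Inhibition of yeast growth, normalised to vehicle-treated controls, is reported for a strain bearing genetic alterations in DNA damage repair.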

[9] = NCI Yeast Anticancer Drug Screen. Data for the CLN2oe strain (AID 163);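 further: 0% = growth of vehicle-only control cultures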; conditions: S. cerevisiae CLN2oe strain, stronger effect = higher value
Procedure, shortened: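 First, the altered yeast strain was treated with each compound; second, its growth was measured; finally, inhibition was derived by comparison with vehicle controls.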

[10] = NCI Yeast Anticancer Drug Screen. Data for the cln2 rad14 strain (AID 165);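 further: 0% = growth equal to vehicle treated cultures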; conditions: S. cerevisiae cln2 rad14 strain, stronger effect = higher value
Procedure, shortened: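 Test compounds were added to cln2 rad14 yeast cultures; inhibition of growth was then determined by comparison with vehicle treatment.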

[11] = NCI Yeast Anticancer Drug Screen. Data for the bub3 strain (AID 167); conditions: S. cerevisiae bub3 mutant strain, stronger effect = higher value
Procedure, shortened: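 Readout: yeast growth inhibition, expressed relative to vehicle-only wells. The test organism is a mutant strain from a panel with lesions in DNA repair or checkpoint genes.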

[12] = NCI Yeast Anticancer Drug Screen. Data for the wt2 strain (AID 169);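 further: 0% = growth of vehicle-treated yeast cultures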; conditions: S. cerevisiae wt2 strain growth inhibition, stronger effect = higher value
Procedure, shortened: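 The panel's yeast strains carry defined changes in DNA repair or cell cycle genes. Each strain is grown with compound, and growth loss is scored relative to vehicle.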

[13] = NCI Yeast Anticancer Drug Screen. Data for the mlh1 strain (AID 171);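 further: 0% = growth of vehicle-treated control cultures of the same strain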; conditions: S. cerevisiae mlh1 strain growth inhibition, stronger effect = higher value
Procedure, shortened: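 Inhibition values reflect reduced yeast growth in the presence of compound, referenced to vehicle controls, using a strain chosen for its alteration in DNA repair or cell cycle control.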

[14] = NCI Yeast Anticancer Drug Screen. Data for the sgs1 strain (AID 173);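 further: 0% = growth of vehicle-only control cultures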; conditions: S. cerevisiae sgs1 mutant, stronger effect = higher value
Procedure, shortened: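 Vehicle-treated cultures served as reference for growth inhibition of a yeast strain altered in DNA damage repair or cell cycle control after compound exposure.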

[15] = NCI Yeast Anticancer Drug Screen. Data for the mlh1 rad18 strain (AID 175); conditions: S. cerevisiae mlh1 rad18 strain growth inhibition, stronger effect = higher value
Procedure, shortened: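 Inhibition values reflect reduced growth of mutant yeast versus vehicle-treated controls following compound exposure; the mutations affect DNA damage repair.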

[16] = at 5.0 µM (retest, dose inferred, filed as 0.5)
[17] = at 50.0 µM (retest, dose inferred, filed as 5.0)

Measured: growth inhibition

C[n+]1c(/C=C/c2ccc(/C=N/NC(=O)c3ccc(C(=O)N/N=C/c4ccc(/C=C/c5cn6ccccc6[n+]5C)cc4)cc3)cc2)cn2ccccc21
active: [1]; at 1.2 µM 80% | [1]; at 3.7 µM 97% | [1]; at 11.0 µM 97% | [1]; at 33.0 µM 96% | [1]; at 100.0 µM 93% | [2]; at 3.7 µM 88% | [2]; at 11.0 µM 95% | [2]; at 33.0 µM 97% | [2]; at 100.0 µM 95% | [3]; at 3.7 µM 97% | [3]; at 11.0 µM 95% | [3]; at 33.0 µM 95% | [3]; at 100.0 µM 91% | [4]; at 3.7 µM 99% | [4]; at 11.0 µM 99% | [4]; at 33.0 µM 97% | [4]; at 100.0 µM 94% | [5]; at 1.2 µM 87% | [5]; at 3.7 µM 98% | [5]; [16] 79% | [5]; at 11.0 µM 97% | [5]; at 33.0 µM 95% | [5]; [17] 96% | [5]; at 50.0 µM 88.7% | [5]; at 100.0 µM 89% | [6]; at 3.7 µM 99% | [6]; [16] 92% | [6]; at 11.0 µM 98% | [6]; at 33.0 µM 97% | [6]; [17] 98% | [6]; at 50.0 µM 90.8% | [6]; at 100.0 µM 94% | [7]; at 3.7 µM 98% | [7]; at 11.0 µM 97% | [7]; at 33.0 µM 97% | [7]; at 100.0 µM 92% | [8]; [17] 98% | [8]; at 50.0 µM 85.7% | [9]; at 3.7 µM 91% | [9]; at 11.0 µM 91% | [9]; at 33.0 µM 95% | [9]; at 100.0 µM 89% | [10]; [17] 98% | [10]; at 50.0 µM 85.7% | [11]; at 3.7 µM 98% | [11]; at 11.0 µM 98% | [11]; at 33.0 µM 97% | [11]; at 50.0 µM 90.9% | [11]; at 100.0 µM 93% | [12]; at 3.7 µM 98% | [12]; at 11.0 µM 96% | [12]; at 33.0 µM 98% | [12]; at 100.0 µM 97% | [13]; at 3.7 µM 99% | [13]; at 11.0 µM 98% | [13]; at 33.0 µM 97% | [13]; at 100.0 µM 94% | [14]; at 3.7 µM 98% | [14]; at 11.0 µM 99% | [14]; at 33.0 µM 98% | [14]; at 100.0 µM 95% | [15]; [16] 90% | [15]; [17] 98% | [15]; at 50.0 µM 91.7%
inactive: [2]; at 1.2 µM 25% | [3]; at 1.2 µM 58% | [4]; at 1.2 µM 42% | [6]; at 1.2 µM 62% | [7]; at 1.2 µM 62% | [8]; [16] 64% | [9]; at 1.2 µM 47% | [10]; [16] 33% | [11]; at 1.2 µM 41% | [11]; [16] 8% | [11]; [17] 4% | [12]; at 1.2 µM 45% | [13]; at 1.2 µM 52% | [14]; at 1.2 µM 56%
